{"source": "PubChem BioAssay (EPA / NIEHS)", "note": "Calls of active or inactive are those of the source. How the source made its calls: active means hit-call score of the fitted dose curve at least 0.9, where 1 is the maximum; inactive means score below 0.9."}
{"experiment": "APR_HepG2_MicrotubuleCSK_72hr: Apredica 72-hour HepG2 Assay for Microtubule CSK Stabilty (AID 2282919)", "details": "HepG2 microtubule cytoskeleton, high-content imaging, actives raise or lower the signal", "protocol": "APR_HepG2_72hr is a cell-based, multiplexed-readout assay that uses HepG2, a human liver cell line, with measurements taken at 72 hours after chemical dosing in a 384-well plate.APR_HepG2_MicrotubuleCSK_72hr is one of 10 assay component(s) measured or calculated from the APR_HepG2_72hr assay. It is designed to make measurements of protein conformation, a form of conformation reporter, as detected with fluorescence intensity signals by HCS Fluorescent Imaging technology.Data from the assay component APR_HepG2_MicrotubuleCSK_72hr was analyzed into 1 assay endpoint. This assay endpoint, APR_HepG2_MicrotubuleCSK_72hr, was analyzed with bidirectional fitting relative to DMSO as the negative control and baseline of activity. Using a type of conformation reporter, measures of protein for gain or loss-of-signal activity can be used to understand the signaling at the cellular-level. Furthermore, this assay endpoint can be referred to as a primary readout, because this assay has produced multiple assay endpoints where this one serves a signaling function. To generalize the intended target to other relatable targets, this assay endpoint is annotated to the cell morphology intended target family, where the subfamily is cell conformation.\nCells were treated with dimethyl sulfoxide (DMSO) as a solvent control at a final concentration of 0.5% v/v or with compounds in DMSO with a resulting final DMSO concentration of 0.5% v/v. Compound treatment was done at concentrations of 0.39, 0.78, 1.56, 3.12, 6.24, 12.5, 25, 50, 100, and 200 uM in duplicate on each plate. Cells were treated with compounds for 1, 24, or 72 hr. Carbonyl […] m-chloro-phenylhydrazone (CCCP) and taxol were used as positive controls for mitochondrial function and cytoskeletal stability, respectively; DMSO served as the negative control for this experiment. Cells were fixed by the direct addition of 50 uL formaldehyde in Hank's Balanced Salt Solution (HBSS) to a final concentration of 3.7%. After incubation in the fixation medium for 30 min at room temperature (293-298 K), cells were rinsed twice with HBSS and treated with cell permeabilization buffer (16 uL of 0.5% Triton X-100) for 10 min at room temperature (293-298 K) before labeling. For mitochondrial membrane potential and mitochondrial measurements, pre-fixed cells were incubated with 50 uL of MitoTracker Red CMXRos (Invitrogen) at a concentration of 250 nM for 30 min before fixation. In the remaining cases, post-fixed cells were labeled by incubation with a multiplexed mixture of primary antibodies in HBSS for 60 min at room temperature (293-298 K) to detect immunoreactivity of c-Jun (1:500), phospho-histone H3 (1:100), phospho-histone H2A.x (1:200), p53 (1:400), alpha-tubulin (1:200) and Hoechst 33342 (2 ug/mL). Cells were labeled for multiplexed imaging on two separate plates: a) Hoechst 33342, MitoTracker Red, phospho-histone H3, and alpha-tubulin, and b) Hoechst 33342, phospho-histone H2A.x, and c-Jun. A final rinse with HBSS (50 uL) was performed before analysis. The primary and secondary antibodies for the proteins were phospho-histone H3 (rabbit anti-phospho-histone H3 and FITC-donkey anti-rabbit IgG), phospho-histone H2A.x (mouse anti-phospho-histone H2A.x and FITC-donkey anti-mouse IgG), c-Jun (rabbit anti-phospho-c-Jun and Cy3-donkey anti-rabbit IgG), p53 (sheep anti-p53 and Cy5-donkey anti-sheep IgG), alpha-tubulin (mouse anti-alpha-tubulin and Cy5-donkey anti-mouse IgG). These antibodies are available as the CellCiphr HepG2 assay kit (Millipore).Digital images of each well were captured using a Cellomics ArrayScan VTI (Thermo Scientific Cellomics) (0.8 NA objective, 0.63x optical coupler, and XF-93 filter set) at 20x magnification. The images were acquired using the autofocus feature of the ArrayScan instrument, which entails the following steps. First, the camera focuses on channel 1 (Hoechst 33342), where nuclei are identified. Second, a Z offset of 1 um is used for capturing mitochondria (MitoTracker Red). […]"}
{"compound": "CC(C)(C)c1ccccc1O", "outcome": "inactive"}
{"compound": "O=C(N[C@H]1CN2CCC1CC2)c1ccc2c(c1)OCCO2", "outcome": "inactive"}
{"compound": "Cc1cc(C)cc(C)c1", "outcome": "inactive"}
{"compound": "Clc1cccc(Cl)c1", "outcome": "inactive"}
{"compound": "O=C(O)C1(c2ccc3c(c2)OC[C@H](Cc2ccc(-c4ccccc4)cc2)[C@H]3O)CCCC1", "outcome": "inactive"}
{"compound": "CC(C)O.CC(C)O.OCCN(CCO)CCO.OCCN(CCO)CCO.[Ti]", "outcome": "inactive"}
{"compound": "OCCN(CCO)CCO", "outcome": "inactive"}
{"compound": "CCCCCCCCCCCCc1cccc(S(=O)(=O)O)c1", "outcome": "inactive"}
{"compound": "CN(C)C(=S)S", "AC50": "1780 nM (active)"}
{"compound": "N#Cc1cccnc1", "outcome": "inactive"}
{"compound": "Oc1cc(Cl)c(Cl)cc1Cl", "outcome": "inactive"}
{"compound": "Clc1cccc(Cl)c1Cl", "outcome": "inactive"}
